From PubChem BioAssay AID1209 (Sanford-Burnham Center for Chemical Genomics, 2008)
Out of some 190,000 compounds screened, about 810 (0.43%) were called active. Cut-off read from the data, not from the text of the source: active = inhibition above about 50%; inactive = the rest. The sample as a whole holds a higher share of actives than the screen did.

Biological target: Mannose-6-phosphate isomerase (Homo sapiens) (UniProt P34949)
Experiment: MPI enzyme activity inhibition – biochemical, fluorescence intensity, coupled assay, primary screen (AID 1209);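 note: plate controls were DMSO vehicle for no effect and wells lacking substrate for full effect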
Settings: purified PMI enzyme, at 20 µM, active compounds read high

Mannose-6-phosphate isomerase (Homo sapiens), sequence (P34949 whole entry, looked up): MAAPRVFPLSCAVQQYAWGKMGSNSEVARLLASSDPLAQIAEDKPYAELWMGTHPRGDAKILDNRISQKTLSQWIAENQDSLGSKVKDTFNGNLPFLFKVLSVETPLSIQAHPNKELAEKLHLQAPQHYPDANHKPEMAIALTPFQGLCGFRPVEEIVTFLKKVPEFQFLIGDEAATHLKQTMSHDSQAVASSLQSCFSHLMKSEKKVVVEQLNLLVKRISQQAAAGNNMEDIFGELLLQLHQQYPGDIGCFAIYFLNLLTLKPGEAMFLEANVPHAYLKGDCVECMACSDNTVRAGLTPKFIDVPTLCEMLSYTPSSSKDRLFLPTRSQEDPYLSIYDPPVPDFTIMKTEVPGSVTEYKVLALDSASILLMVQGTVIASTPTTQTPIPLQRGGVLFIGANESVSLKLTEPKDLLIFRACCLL

inhibition, active:
CCOc1ccccc1N1CSC2=C(C#N)C(c3c(OC)ccc4ccccc34)CC(=O)N2C1 (centres undefined) 64.9%
Cc1ccccc1NC(=O)C1c2cccc[n+]2CC(=O)N1c1c(C)cccc1C (centres undefined) 91.6%
CC(=O)Nc1ccc(N(C(=O)Cn2nnc3ccccc32)C(C(=O)NC2CCCC2)c2ccc(O)c(O)c2)cc1 (centres undefined) 61.2%
N#Cc1c(N2CCCC(O)C2)nc(N)c2c(N)nc3c(c12)CC(=O)N3C12CC3CC(CC(C3)C1)C2 (centres undefined) 64.7%
COC(=O)C1=C(C(=O)OC)SC(=C2C(=S)C(C)(C)N(C(=O)C(C)C)c3ccccc32)S1 68%
COC(=O)C1=C(C(=O)OC)SC(=C2C(=S)C(C)(C)N(C(=O)C3CC3)c3ccccc32)S1 71.6%
COc1cc2c(C#N)c(N3CCc4ccccc4C3)nc(N)c2c(N)n1 64.3%
NC(=O)c1c(NC(=O)CCCn2cnc([N+](=O)[O-])n2)sc2c1CCCC2 55.6%
CCOC(=O)c1ccc(N=c2ssnc2Cl)cc1 66.1%
OCCN1CCN(C(c2cccs2)c2ccc3cccnc3c2O)CC1 (centres undefined) 50.8%
COc1ccc2c(c1)-c1nc(/N=C/c3ccccc3O)sc1CC2 70%
COc1ccc(C2CC2/C(C)=N/OC(=O)c2ccc(F)cc2)cc1 (centres undefined) 73.5%
CCOc1ccc(OCC)c(NC(=O)CN2CCN(CC)CC2)c1 57.9%
Oc1ccc(F)c2cccnc12 50.9%
Cc1ccc(O)c(C=Nc2ccc3[nH]ncc3c2)c1 51.9%
COc1ccc(N2CSC3=C(C#N)C(c4cc(OC)ccc4OC)CC(=O)N3C2)c(OC)c1 (centres undefined) 53.4%
O=C(NC(NC(=O)c1ccccc1)C(=O)c1ccccc1)c1ccccc1 109%
O=C1OC(Nc2ccc3ncccc3c2)c2ccccc21 (centres undefined) 62.7%
CCCn1nnnc1NC(=O)c1ccc(C)cc1Cl 54.4%

inhibition, inactive:
C=CCNc1nc2c(c(=O)[nH]c(=O)n2C)n1CCCCC 2.9%
CC(C)NC(=O)C1CCN(C2CCN(Cc3nc4ccccc4s3)CC2)CC1 1.6%
C=CCn1sc(N)c(C(=O)OCC)c1=S -8%
COc1ccc(/C=N/NC(=S)Nc2ccccc2[N+](=O)[O-])cc1O 9%
Cc1cccc(NC(=O)C(=O)NCCc2c[nH]c3ccccc23)c1C 12.5%
COc1ccc(CC(=O)O)cc1O 2.3%
CCOC(=O)C1CCN(S(=O)(=O)c2ccc(CC)cc2)CC1 -5.3%
Cc1cc2nc[nH]c2cc1[N+](=O)[O-] 4%
CCOC(=O)Nc1ccc(OCc2nnc3c4ccccc4c(C)nn23)cc1 3.7%
O=C(Cc1ccc(Nc2nc(=S)[nH]c3ccccc23)cc1)NC1CCCCC1 -5.3%
O=C(COC(=O)c1ccccc1NC(=O)C1CC1)c1ccc2c(c1)OCCO2 20.7%
Cc1ccccc1NC(=O)c1sc(NC(=O)COc2ccccc2)c(C#N)c1C 5.1%
CCC[n+]1c(C)sc2c3c(ccc21)CCCC3 22.9%
CCOC(=O)Cc1csc(NC(=O)C(C)(C)CC)n1 -7.2%
CC(C)c1nnc(NC(=O)CSc2ncn[nH]2)s1 10.7%
CCOC(=O)c1nn(-c2ccc(OC)cc2)c(=O)c2c(N)scc12 46.8%
CC(=O)N1N=C(c2cccc(Cl)c2)OC1c1cccc([N+](=O)[O-])c1 (centres undefined) 10.4%
CCOC(=O)C(C)n1cnc2c(nnn2-c2ccc(OC)cc2)c1=O (centres undefined) -2.7%
O=C(Nc1ccc(S(=O)(=O)Nc2ncccn2)cc1)c1ccccc1NS(=O)(=O)c1ccc(F)cc1 2.8%
Cc1cc(C)n(-c2cc(N3CCN(S(=O)(=O)c4ccc(Br)cc4)CC3)ccc2[N+](=O)[O-])n1 13.5%
Cc1ccc(NC(=O)/C(=C/c2cccc([N+](=O)[O-])c2)NC(=O)C2CCCCC2)cc1 14%
CCN(CC)CCn1c(=N)n(CC(O)c2ccc(OC)c(OC)c2)c2ccccc21 (centres undefined) -0.3%
O=C1CCCN2N=C(SCC(=O)N3N=C(c4ccc(Br)cc4)CC3c3ccc(F)cc3)SC2=N1 (centres undefined) 22.3%
CCSc1nnc(N)s1 -0.6%
CCOc1ccc(Br)cc1S(=O)(=O)Nc1ccc(N2CCOCC2)cc1 12%
O=C(COC(=O)c1cc(Cl)ccc1Cl)NCCN1C(=O)CSC1=O 0.7%
O=C(N/N=C\c1ccc(-c2ccccc2[N+](=O)[O-])o1)C1COc2ccccc2O1 (centres undefined) 33.9%
Cc1ccccc1NC(=S)NC1CC2CCC(C1)N2Cc1ccco1 (centres undefined) -0.8%
CC(C(=O)Nc1nc2ccccc2s1)n1cc([N+](=O)[O-])cn1 (centres undefined) 11.5%
Cc1ccc(NC(=S)N(CCCN2CCOCC2)Cc2ccco2)cc1 -2%
O=C(Nc1nc(-c2ccccc2)cs1)C1COc2ccccc2O1 (centres undefined) 9.1%
CCc1ccc(O)c(N=Cc2cccc(C)c2O)c1 18.5%
CC(C)C(NC(=O)c1ccco1)C(=O)NCC(c1ccco1)N(C)C (centres undefined) -3.6%
COc1ccc(/C=C(\C#N)C(=O)OCC(=O)NC(=O)NCCC(C)C)cc1 -4.9%
OCC[n+]1ccc(/C=C/c2c[nH]c3ccccc23)cc1 2.7%
Cc1c(C(=O)OC(C)C(C)C[N+](C)(C)C)oc2ccccc12 (centres undefined) 1.7%
CNc1nc2[nH]c(=O)c3c(c2s1)OC(N)=C(C#N)C3c1ccccc1 (centres undefined) 43.5%
CC(=O)N1C(=O)c2cccc3cccc(c23)C(=O)N1C(C)=O 9.5%
CC1CCCN(Cc2c(O)ccc3c(=O)c(-c4nc5ccccc5s4)c(N)oc23)C1 (centres undefined) 6.9%
COc1cccc(C(=O)/C=C/c2ccc(N3CCCCC3)c([N+](=O)[O-])c2)c1 14.3%
CCOC(=O)C1CCN(S(=O)(=O)Cc2ccccc2)CC1 -11.2%
O=C(CSc1nc2ccccc2c(=O)n1CCCN1CCOCC1)N1CCN(c2ccccc2)CC1 -4.4%
CCOC(=O)Cn1nc(C)c([N+](=O)[O-])c1C -27.5%
C=CCc1ccccc1OCCOc1ccc([N+](=O)[O-])cc1/C=N/NC(N)=O 3.8%
CCn1cc(C2=NCCO2)c2ccccc21 0.2%
C=CCNc1ccc(F)c(F)c1N1CCCCCC1=O 4.8%
O=C1NCCCC2c3cc(O)c4ccccc4c3OC12N1CCCCC1 (centres undefined) 21%
COc1cccc(N2CCN(c3c4c(nc5ncnn35)CCC4)CC2)c1 -1.8%
Cc1ccc(Nc2nc3ccccc3s2)cc1 -5.9%
CCOCc1[nH]c(=S)[nH]c(=O)c1Cc1ccc(OCC(C)C)cc1 -4%
CCOc1c(Cl)cc(CNC(C)(C)CC(C)(C)C)cc1OC 4.6%
Cc1csc(SCC(=O)NC(=O)NC2CCCC2)n1 5.2%
CN1CCN(C(=O)c2cnn3c(C(F)F)cc(C4CC4)nc23)CC1 9.1%
O=C(NCC1CCCO1)c1ccccc1 (centres undefined) 11.6%
COc1ccccc1C(=O)Nc1ccc(N2CCCCC2)cc1 -4.3%
CC1(C)CC2(CC(c3ccccc3F)c3cc(Cl)c(O)cc3O2)NC(=S)N1 (centres undefined) -8.2%
COc1ccc(OC)c(NC(=O)c2cc3c(=O)n4ccccc4nc3n2C)c1 -10.9%
COc1cc2nc(CN(C)Cc3ccc(Cl)cc3)[nH]c(=O)c2cc1OC 5.6%
Nc1nc2c(s1)COc1ccccc1-2 12.7%
COc1ccc(NS(=O)(=O)c2ccc(N3CCOCC3)c(NC(=O)c3ccccc3Cl)c2)cc1 -2.5%
CC12c3ccccc3C(c3ccccc31)C1C(=O)N(Cc3cccnc3)C(=O)[C@H]12 (some centres undefined) 4.1%
COc1ccccc1-n1c(=S)[nH]c2c(sc(=S)n2-c2ccccc2)c1=O -4.5%
Cc1cc2c(cc1C)CSC(c1c(O)ccc3ccccc13)SC2 21.9%
O=C(CSC1CC(=O)N(c2ccc(C(=O)O)cc2)C1=O)Nc1ccc(Cl)cc1 (centres undefined) -7.6%
CCOCc1nnc(NC(=O)CSc2ccccc2)s1 6.1%
Cc1cccc(CN2CCN(CC(=O)NCc3cccs3)C2=O)c1 -8.2%
Cc1nn(C)c(C)c1N1C(=O)c2cccc3c(N)ccc(c23)C1=O 6%
O=C(CCc1ccccc1)OCC(=O)c1cccc([N+](=O)[O-])c1 3.7%
Cc1c(Cl)c(C(=O)NC2CCCC2)nn1C -11.9%
CCCN1CCC(NC(=O)CCc2nnc(Cc3cc(OC)ccc3OC)o2)CC1 7.2%
COc1ccc(NC(C)C(=O)N/N=C/c2cc(Br)ccc2OC)cc1 (centres undefined) 11.5%
CCOc1ccccc1NC(=O)c1ccc(NC(=O)c2ccco2)cc1 -12.3%
CCC(=O)OCCNc1cc(Sc2nccn2C)c2nonc2c1[N+](=O)[O-] 20.4%
O=C1OC(Nc2cc(Br)cc3cccnc23)c2ccccc21 (centres undefined) 14.2%
CCC1(c2ccccc2)NC(=O)N(Cc2ccc(C(=O)OC)cc2)C1=O (centres undefined) 4.1%
COc1ccc(OC)c(NS(=O)(=O)c2ccc(NC(=O)c3ccc(NS(C)(=O)=O)cc3)cc2)c1 1.4%
CCOc1cc(NC(=O)CCl)c(OCC)cc1NC(C)=O -3.2%
CCc1sc(C(=O)Nc2ccsc2C(=O)OC)cc1Br -4.6%
CC1(C)CC(N2CCCC2)=CC(=[N+]2CCCCC2)C1 12.6%
COc1ccc(/C=C(/NC(=O)c2ccccc2)C(=O)N/N=C/c2ccncc2)c(OC)c1 18.6%
